Compound activity: PubChem BioAssay, several laboratories
FBA Mtb inh: Mtb fructose-bisphosphate aldolase inhibition | P9WQA3 | purified M. tuberculosis FBA, fluorescence read-out | inhibition, % at 1 µM | hit rate 2.3% among 360,000 | AID 588726; in the data active = inhibition above about 27%;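 note: 0% = vehicle and 100% = reference inhibitor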
Target sequence (P9WQA3 whole entry, looked up): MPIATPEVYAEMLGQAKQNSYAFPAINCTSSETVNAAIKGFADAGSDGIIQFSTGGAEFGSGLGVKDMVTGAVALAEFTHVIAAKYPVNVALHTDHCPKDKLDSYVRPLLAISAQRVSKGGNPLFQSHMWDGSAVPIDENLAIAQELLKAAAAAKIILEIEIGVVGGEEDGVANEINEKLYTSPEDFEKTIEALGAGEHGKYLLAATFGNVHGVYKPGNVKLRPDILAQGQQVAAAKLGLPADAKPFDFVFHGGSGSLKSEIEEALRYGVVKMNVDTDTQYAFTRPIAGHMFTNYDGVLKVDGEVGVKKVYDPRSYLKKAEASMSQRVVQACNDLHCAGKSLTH
RecA intein inh: blocks M. tuberculosis RecA intein splicing. hit rate 0.75% among 290,000. inhibition, % (test concentration not listed). cell-free RecA intein splicing, fluorescence. P9WHJ3; in the data active = inhibition above about 30%;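 note: 0% = vehicle wells and 100% = reference inhibitor control wells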
3CLpro inhibitor: SARS-CoV 3CLpro protease inhibition | recombinant SARS-CoV 3CLpro, quenched FRET peptide cleavage | inhibition, % at 6 µM | hit rate 0.14% among 290,000 | AID 1706 | P0C6X7; in the data active = inhibition above about 12%
VHR inh abs: DUSP3 (human) phosphatase inhibition | P51452 | recombinant VHR phosphatase, pNPP absorbance | inhibition, % at 13.3 µM | hit rate 0.52% among 290,000 | AID 1654; in the data active = inhibition above about 50%
CCHF vOTU inh: CCHFV vOTU protease inhibition | Pep-AMC fluorescence | inhibition, % at 11.5 µM | hit rate 0.55% among 370,000; note: 0% = vehicle wells with enzyme and 100% = no enzyme wells
GDH-TPI counter: counter-screen for M. tuberculosis FBA inhibitors: GDH-TPI coupled enzymes | GDH-TPI coupled enzyme counterscreen, NADH absorbance | inhibition, % at 4.8 µM | hit rate 1.2% among 360,000;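 note: 0% = DMSO wells and 100% = wells lacking the enzyme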
The depositor's hits bear a star; / = not tested or not shown. Shown are actives, neighbours in structure and some others; about 4.7% of the full set was active somewhere. Cut-off read from the data, not from the text of the source, unless noted: active = inhibition above about 30%; inactive = the rest.

SMILES	FBA Mtb inh	RecA intein inh	3CLpro inhibitor	VHR inh abs	CCHF vOTU inh	GDH-TPI counter
Cc1c(N=Cc2c(O)n(CCc3ccc(F)cc3)c(=O)[nH]c2=O)c(=O)n(-c2ccccc2)n1C	-4.5	-3.1	0.5	2.3	10.0	35.9*
O=C1C(=O)c2cccc3cccc1c23	-0.7	24.5	1.5	-8.4	14.9	-4.1
CCN(CC(=O)Nc1c(F)cccc1F)C(=O)CCNS(=O)(=O)c1ccccc1C(F)(F)F	-0.4	-1.4	/	/	7.4	2.4
CC1(C)SC(=S)N(/N=C/c2ccc(O)cc2)C1N(O)C(=O)Nc1ccc([N+](=O)[O-])cc1 (stereo unspecified)	-1.4	-6.3	6.6	30.4	1.8	35.0*
CCC(=O)N1CCN(c2ccc(NC(=O)COc3ccccc3[N+](=O)[O-])cc2)CC1	0.8	-4.9	2.4	10.6	-0.5	8.9
Oc1ccccc1C1=Nc2ncnn2C(c2ccccc2)C1 (stereo unspecified)	3.2	-1.8	-0.7	13.8	-0.7	35.0*
CC(C)(O)c1[nH]c2ccc(C#N)cc2c1C(C)(C)O	/	-2.5	-10.4	12.7	2.9	/
COC(=O)C1=C(C)NC2=C(C(=O)CC(C)(C)C2)C1c1cn(Cc2ccc(Br)cc2)nc1-c1ccccc1 (stereo unspecified)	19.1	-19.0	5.8	-1.0	/	20.5
C[n+]1ccccc1/C=C/c1ccc2ncccc2c1	-0.3	-0.6	0.4	24.5	12.2	24.9
CC(C)Oc1ccc(CCc2n[nH]c(=S)n2-c2ccccc2)cc1	1.0	-0.1	3.8	18.8	-9.4	-7.3
CSc1ccccc1OCc1cc(C(=O)NC2CCc3ccccc32)no1 (stereo unspecified)	4.9	3.7	-1.4	51.3*	13.0	26.7
O=C(c1cn(Cc2ccccc2)nc1-c1ccccc1)N1CCN(c2ccccn2)CC1	5.6	/	/	/	-5.0	-1.4
CNC(=O)c1ncoc1-c1ccc(Cl)cc1	-0.6	0.3	6.2	9.5	-8.4	-4.0
CCCCOc1ccc(C(=O)N/C(=C/C=C/c2ccccc2)C(=O)NCCCO)cc1	1.3	10.0	-0.3	-7.9	7.3	25.9
O=S(=O)(Nc1nc2ccccc2nc1NCc1ccco1)c1ccc(Cl)cc1	1.8	-1.4	5.0	-9.6	5.8	10.0
CNc1ccc(/C=C(\CCC(=O)O)c2nc3ccccc3s2)cc1[N+](=O)[O-]	-7.8	1.8	2.8	-6.7	15.8	34.8*
CN(C(=O)C1CCCN(c2ncnc3c2nc2n3CCCCC2)C1)c1cccc(Cl)c1 (stereo unspecified)	0.9	5.5	-4.9	52.3*	9.6	9.6
COc1cc(/C=C/C(=O)OCC(=O)N2CCc3ccccc3C2)ccc1O	2.9	3.1	-3.6	-3.8	-4.6	56.7*
O=C(NCc1ccccc1)c1ccc(-c2cn[nH]c2)c2ccoc12	31.6*	/	/	/	-5.7	9.7
O=C(N=Nc1c(O)[nH]c2ccccc12)c1ccccc1NS(=O)(=O)c1cccs1	-3.5	-0.3	5.4	10.4	-4.1	33.6*
Cc1nc(N2CCC(C)CC2)c2c(C)c(C(=O)Nc3cccc(C(F)(F)F)c3)sc2n1	-5.0	5.8	-4.7	-1.8	-5.7	11.1
COc1cccc(C(=O)NC(=S)Nc2ccc(N3CCCC3)cc2)c1	1.1	-0.6	-3.1	23.1	13.4	5.3
CCCCNC(=O)C1(C)CCN1C(=O)c1cc(-c2ccccc2)cs1 (stereo unspecified)	-1.6	/	/	/	2.0	1.3
Cc1nc(S(=O)(=O)c2ccc(Cl)cc2)c(N(C)C)o1	-1.6	0.4	-8.3	52.7*	-17.1	-2.6
Cc1cccc(C)c1NC(=O)CNC(=O)c1c(-c2ccccc2)noc1C	-0.1	/	/	/	-9.4	-6.9
COc1ccc(C(=O)/C(=C\c2ccco2)N2C=CC=CC2=C(C#N)C#N)cc1	-2.0	14.1	6.8	35.6	/	50.9*
COCc1cc(=O)n2[nH]c(C)c(-c3ccc(Cl)cc3)c2n1	135.3*	/	/	/	-19.8	7.6
Cc1ccccc1NC(=O)Cc1nc(COC(=O)c2ccc([N+](=O)[O-])cc2)cs1	1.4	/	/	/	5.8	-2.8
Cc1ccc(-c2c(C#N)c(N)n(-c3ccc(Cl)cc3)c(=O)c2C#N)cc1	1.9	/	/	/	7.6	31.2*
